# High-throughput results: PubChem BioAssay, Broad Institute
# In the library only some 3% were active in any assay of this set; here they are far more common.
# MITF act: increases MITF-driven TRPM1 promoter luciferase signal | SK-MEL-5 TRPM1-promoter luciferase, 24 h; % of positive control, neutral wells = 0 | activation, % at 12.5 µM | 0.75% of 300,000 active;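 active = mean activation of at least 80% with every replicate also reaching 80%; inconclusive = mean reaches 80% but some replicate falls short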;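 also: 0% = neutral control wells and 100% = parthenolide positive control wells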
# N-glyco inh: N-linked glycosylation inhibition; 0.23% of 360,000 active; AID 588692; D54 ERlucT glycosylation luciferase reporter, 24 h; percent of 100 nM tunicamycin response; reporter increase, % at 12.5 µM;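 active = mean luciferase reporter signal, scaled so untreated is 0 and the glycosylation-blocking control 100, at or above a set limit in every replicate; inconclusive = mean reaches the limit but not every replicate does; inactive = mean below the limit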;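 also: luciferase carries N-glycosylation sites so blocking glycosylation raises the light; 0% = median of neutral control wells and 100% = median of 100 nM tunicamycin wells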
# esBAF inh: blocks esBAF chromatin remodeling in mouse ES cells. Bmi1-luciferase knock-in reporter, 24 h; 100% = twice the neutral-well signal. reporter increase, % at 12.5 µM. 2% of 350,000 active; in the data active = activation above about 40%; inconclusive = no clear call, values can overlap the other calls;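 also: 0% = median of the plate's neutral control wells and 100% = double that signal; a rise in the Bmi1 reporter signal indicates esBAF inhibition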
# Vif inh: inhibitors of HIV Vif. HEK293T cells, Vif self-association by quenched fluorescence, imaging, 24 h. inhibition, % at 7.49 µM. 0.35% of 340,000 active; in the data active = inhibition above about 50%, passing the limit was not always enough; inconclusive = no clear call, values can overlap the other calls; inactive = below about 31%
# PfHsp90 set2: growth inhibition of yeast expressing Plasmodium Hsp90; S. cerevisiae expressing PfHsp90, BacTiter-Glo ATP, 48 h; yeast lacking PDR1 and PDR3 efflux regulators; inhibition, % at 9.4 µM; 0.32% of 310,000 active;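 active = every replicate shows inhibition above about 80%, whatever the replicate mean, limit read from the data; inconclusive = mean inhibition reaches the set limit but some replicate falls short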;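 also: 0% = DMSO neutral controls and 100% = 20 µM radicicol positive controls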
# Wnt bcat act: activates Wnt/beta-catenin signaling in a reporter cell assay | activator, plate reader | activation, % at 9.35 µM | 1.2% of 300,000 active | AID 743398; in the data active = activation above about 30%, passing the limit was not always enough; inconclusive = no clear call, values can overlap the other calls;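 also: 0% = neutral control wells and 100% = positive control wells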
# * hit, by the source's call; ? = inconclusive; . = not tested or not shown.
SMILES,MITF act,N-glyco inh,esBAF inh,Vif inh,PfHsp90 set2,Wnt bcat act
c1ccc2c3c([nH]c2c1)-c1[nH]ncc1CC3,25,1,25,.,-1,.
O=C(c1cc(COc2ccc(F)cc2F)on1)N1CC[C@@H]2CCCC[C@H]2C1,12,2,6,-9,-1,1
COc1cccc(NC(=O)c2nn(C)cc2Br)c1,41,8,55*,-6,6,.
CCC(=O)N(C)C[C@@H]1Oc2ncc(C#CC(C)(C)O)cc2C(=O)N([C@@H](C)CO)C[C@@H]1C,.,.,-7,.,.,.
O=C(CNCc1ccc(Cl)cc1)Nc1ccc2c(c1)OCCO2,2,-1,.,10,5,8
C[C@@H]1CN([C@@H](C)CO)C(=O)c2cc(NC(=O)NC3CCCCC3)ccc2O[C@@H]1CN(C)S(=O)(=O)c1ccc(Cl)cc1,.,.,-1,.,.,.
Cc1ccc(-c2cc(C(=O)Nc3cccnc3)[nH]n2)c(O)c1C,114*,-3,.,-2,-15,44*
CCN(CC)S(=O)(=O)c1cccc(NC(=O)c2cncc(Br)c2)c1,3,-3,.,-5,0,0
N#Cc1ccccc1OCC(=O)NC1CCCCC1,42,-1,.,3,-1,-1
CCCCNc1ccc2c(c1)C1CC2CCN1C(=O)OCc1ccccc1 (stereo not drawn),125*,2,100*,-1,11,11
O=S(=O)(NCCSc1nnnn1-c1ccccc1)c1cccs1,14,-4,53*,-14,13,8
O=C(c1ccc(Cl)cc1)N1CCN(c2cccc3[nH]ccc23)CC1,-11,0,.,3,8,-2
CCOC(=O)c1ccc(Nc2ncnc3nc[nH]c23)cc1,121*,-6,27,4,39,56*
O=C(N/N=C/c1cc(Br)c(O)c(Br)c1O)c1ccc2c(c1)OCCO2,31,-6,43*,6,-8,9
Cc1nc2sc(C(=O)Nc3ccccc3)c(N)c2c(C)c1[N+](=O)[O-],45,2,.,-1,-32,36*
Cc1ccc(S(=O)(=O)N/N=C/c2c(C)nn(-c3ccccc3)c2C)cc1,-11,0,-6,-2,3,.
CCOC(=O)c1ccc(CNC(=O)c2cc(COc3ccccc3SC)on2)o1,103*,-2,54*,-3,-6,30
CCCCC(=O)Nc1cc(C(=O)NCCc2ccccc2)ccc1Cl,126*,-5,?,-7,-4,.
O=C(/C=C/c1ccco1)NC(=S)Nc1cccc(C(=O)O)c1,8,0,19,8,-26,4
CCCCC[C@@H](O)c1cc2ccccc2c(=O)o1,-4,0,43*,7,5,11
O=C(NN=Cc1ccccc1Cl)c1ccccc1,.,-5,.,-1,.,63*
CCc1ccc(CN(C)Cc2nc(COc3ccccc3)no2)nc1,-5,3,.,1,4,-1
C=CCc1ccc(OC(=O)NC2CCCCC2)c(OC)c1,58,1,51*,-2,4,13
N/C(CS(=O)(=O)c1ccccn1)=N\OC(=O)c1ccccc1Cl,.,-1,.,-4,-7,54*
O=C(NCC1CCCO1)c1cccc(C(=O)NCC2CCCO2)c1 (stereo not drawn),.,3,12,9,7,0
SMILES,MITF act,N-glyco inh,esBAF inh,Vif inh,PfHsp90 set2,Wnt bcat act
CN(C(=O)c1cc(COc2c(F)cccc2F)on1)C1CCOC1 (stereo not drawn),55,0,28,-3,8,9
Cc1ccc(-c2cnn(-c3cccc([N+](=O)[O-])c3)c2N)cc1,64,0,83*,-9,19,.
O=c1cc(-c2ccccc2)[nH]c2nc3ccccc3n12,16,0,-7,-5,29,47*
CC(C)C(NC(=O)c1ccccc1)c1nnc(SCC(=O)NC2CCCC2)n1C (stereo not drawn),-1,1,-1,19,2,2
CCN(CC(=O)NCc1ccc(F)cc1)C(=O)c1ccc(COc2ccccc2)cc1,45,0,57*,-9,10,0
O=C(NCCc1ccccc1)c1ccc(Cl)c(S(=O)(=O)N2CCCC2)c1,40,-5,59*,-21,5,.
Cc1ccc(S(=O)(=O)N2CCOCC2)cc1NC(=O)CNc1ccccc1N1CCCC1=O,0,0,-3,-6,.,-1
